A selection: hits, their analogues and other compounds. The true share with any hit is near 19%.
ASM inhibitor – Inhibitors of Secretory Acid Sphingomyelinase (S-ASM): qHTS | placental ASM, HMU-PC fluorogenic substrate, 60 min | Potency, µM (doses to about 57.5 µM), most hits filed as inhibitors | hit rate 0.006% among 340,000 | AID 504937, 2011
Target sequence (P17405 47-631 limits assumed): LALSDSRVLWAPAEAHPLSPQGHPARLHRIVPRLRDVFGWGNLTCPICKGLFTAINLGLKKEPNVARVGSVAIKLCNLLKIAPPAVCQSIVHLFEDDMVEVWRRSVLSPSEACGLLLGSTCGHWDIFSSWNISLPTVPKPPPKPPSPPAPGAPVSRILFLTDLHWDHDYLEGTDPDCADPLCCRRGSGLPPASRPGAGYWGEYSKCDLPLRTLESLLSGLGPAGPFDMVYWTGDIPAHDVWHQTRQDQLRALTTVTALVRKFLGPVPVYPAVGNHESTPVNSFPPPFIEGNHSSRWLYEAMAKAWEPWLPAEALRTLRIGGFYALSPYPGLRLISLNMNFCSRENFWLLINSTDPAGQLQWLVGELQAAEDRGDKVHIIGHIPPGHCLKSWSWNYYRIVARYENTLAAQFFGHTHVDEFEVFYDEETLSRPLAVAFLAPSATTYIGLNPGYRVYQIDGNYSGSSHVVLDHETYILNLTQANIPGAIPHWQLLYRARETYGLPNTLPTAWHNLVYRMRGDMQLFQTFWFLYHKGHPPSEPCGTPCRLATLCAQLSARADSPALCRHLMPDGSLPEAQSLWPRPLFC
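qHTS format. ASM enzyme prepared from human placenta hydrolyses the fluorogenic substrate HMU-PC0 (9 uM final) over 60 min at 37 °C after a 10 min compound preincubation.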
TDP1 cell CPT – qHTS for Inhibitors of human tyrosyl-DNA phosphodiesterase 1 (TDP1): qHTS in cells in presence of CPT. chicken DT40 Tdp1-/-;hTDP1 cells + 20 nM CPT, ATP luminescence, 48 h. hit rate 12% among 420,000. Potency, µM (highest dose often 46.2 µM), most hits filed as inhibitors. AID 686979, 2013; note: nearly all actives have a fitted effect of over 55% in size
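Cell growth measured by CellTiter-Glo luminescence after a minimum 48 h, 37 C compound exposure with 20 nM CPT in Tdp1-knockout DT40 cells stably expressing hTDP1, seeded 400/well; qHTS titration format.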
TDP1 cell noCPT – qHTS for Inhibitors of human tyrosyl-DNA phosphodiesterase 1 (TDP1): qHTS in cells in absence of CPT. DT40 Tdp1-/- hTDP1 cells, no CPT, ATP luminescence, 48 h. Potency, µM (top dose mostly 46.2 µM), most hits filed as inhibitors. hit rate 15% among 420,000; note: nearly all actives have a fitted effect of over 55% in size
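Readout: luminescence from CellTiter-Glo after 30 min in the dark at RT. Cells: DT40 Tdp1-/- with stable hTDP1, 400/well. Exposure: compounds alone, ≥48 hr, 37 °C.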
TGFb inhibitor – qHTS for Inhibitors of TGF-b. HepG2 CAGA-GFP TGF-b/SMAD3 reporter, GFP fluorescence, 18 h; TGF-beta stimulated, 500 pg/mL final. Potency, µM (highest dose often 46.1 µM), hits mostly inhibitors. hit rate 1.2% among 410,000. AID 588855, 2011; note: nearly all actives have a fitted effect of over 65% in size
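HEPG2 CAGA-GFP, 1000 cells/well; 2 h settle, 37 C; cpd via pin tool; TGF-b 500 pg/mL final; 18 h, 37 C; GFP imaging ex488/em500-530; %Activity normalised to -TGF-b and +DMSO controls; CRC fit, curve class.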
HepG2 viability – qHTS for Inhibitors of TGF-b: Cytotox Counterscreen; HepG2 CAGA-GFP viability, ATP luminescence, 18 h; Potency, µM (series often up to 46.1 µM), actives largely listed as cytotoxic; hit rate 0.76% among 410,000; AID 588856, 2011
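HepG2 CAGA-GFP cells (1000/well, DMEM with 1% FBS) received compound, then TGF-beta at 500 pg/mL final, and were incubated 18 hours at 37 degrees C. Viability was read by CellTiter-Glo luminescence. Media-only wells were set as complete cell-killing and DMSO as no toxicity.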
IL1B secr inh – qHTS for Inhibitors of Inflammasome Signaling: IL-1-beta AlphaLISA Primary Screen; activity change, % at 57.5 µM; THP-1 LPS/ATP IL-1B secretion, AlphaLISA, 16 h; active compounds read low; AID 743279, 2014; hit rate 4.7% among 360,000; in the data active = activity change below about -50%; inconclusive = mostly about -30% to -49%
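THP-1 cells pretreated 1 hr with compounds (up to 57.5 uM final), then stimulated with LPS (250 ng/mL final) plus ATP (1.25 mM final); secreted IL-1B measured by AlphaLISA after 16 hr, decreased signal indicating inhibition.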
Large screens that a line does not name were inactive. Unless noted, calls come from the whole dose curve; as a rule, active = well fitted curve in the direction sought with a large enough effect; inconclusive = small, poorly fitted or top-dose-only effect, or another doubt; inactive = no such curve, though single readings can be large; an effect the other way counts as inactive or inconclusive.

CC(C)C(c1nnnn1Cc1ccccc1)N1CCN(Cc2ccc3c(c2)OCO3)CC1 (stereo not given)	TDP1 cell CPT inconclusive, TDP1 cell noCPT inconclusive, IL1B secr inh inconclusive
CCCc1nc(SCC(=O)N2CCC(Cc3ccccc3)CC2)c2c(=O)n(C)c(=O)n(C)c2n1	ASM inhibitor inconclusive, TDP1 cell CPT 20.6µM, TDP1 cell noCPT 16.4µM
COc1ccc(OC)c(NC(=O)[C@H](CSCc2ccccc2)N2Cc3ccccc3C2=O)c1	TDP1 cell CPT 21µM, TDP1 cell noCPT inconclusive (no result: ASM inhibitor, IL1B secr inh)
COc1cc(CNc2ncnc3c2ncn3[C@H]2CN(Cc3cc(OC)c(OC)c(OC)c3)C[C@@H](CO)O2)cc(OC)c1OC	none (no result: ASM inhibitor)
CCNC(=O)c1cc2c(c(-c3cccc(-c4cncnc4)c3)n1)[C@@H](CCO)N(C(C)=O)C2	none (no result: ASM inhibitor, TGFb inhibitor, HepG2 viability)
CC(C)C(=O)Nc1cccc(C(=O)Nc2ccc(S(=O)(=O)Nc3nccs3)cc2)c1	none
O=c1ccc(NS(=O)(=O)c2ccc(Cl)cc2)cn1Cc1ccc(Cl)c(Cl)c1	none
COc1ccc(OC)c(C(Cc2ccnc3ccccc23)Cc2ccnc3ccccc23)c1	TDP1 cell CPT 13µM, TDP1 cell noCPT 13µM, TGFb inhibitor inconclusive (no result: ASM inhibitor, IL1B secr inh)
CCOc1ccc(NC(=O)c2c(NCc3cc(OC)c(OC)cc3OC)sc3c2CCCC3)cc1	TDP1 cell CPT inconclusive, TDP1 cell noCPT inconclusive, TGFb inhibitor inconclusive (no result: ASM inhibitor, IL1B secr inh)
CCOC(=O)[C@H]1[C@H]2COc3ccc(Cl)cc3[C@@H]2N2C(=O)CN(Cc3ccc(OC)cc3)C(=O)[C@@]12C	TDP1 cell CPT inconclusive, TDP1 cell noCPT 18.4µM
COc1ccccc1OCCn1cc(/C=N/NC(=O)c2ccncc2)c2ccccc21	TDP1 cell noCPT 18µM
O=C1C=C(c2ccc(F)nc2)CCC1	none
C=CCn1c(COc2ccc(Cl)cc2)nnc1SCC(=O)c1c(N)n(C)c(=O)n(C)c1=O	none
CCOC(=O)c1sc(NC(=O)C2CCC2)cc1C	TDP1 cell noCPT 21µM, IL1B secr inh inconclusive
CCCN(CCC)S(=O)(=O)c1ccc2c(c1)N(CC(=O)NCc1ccc(F)cc1Cl)C(=O)CS2	TDP1 cell CPT inconclusive, TDP1 cell noCPT inconclusive, TGFb inhibitor inconclusive (no result: ASM inhibitor, IL1B secr inh)
COc1ccc(CC(=O)NCc2ccc3c(c2)CCN3C(C)=O)cc1	none (no result: ASM inhibitor, IL1B secr inh)
Cc1ccc2c(Cl)c(C(=O)NCC(c3ccco3)N3CCCC3)sc2c1 (stereo not given)	TDP1 cell CPT 18µM, TDP1 cell noCPT inconclusive
O=C(Cn1ncc(Cl)c(Cl)c1=O)c1ccc(Cl)cc1	TDP1 cell CPT 2.9µM, TDP1 cell noCPT 2.6µM, TGFb inhibitor inconclusive, HepG2 viability 18µM, IL1B secr inh -68
COc1cc(/C=N/NC(=O)COc2cccc(F)c2)ccc1OS(=O)(=O)c1ccc(C)cc1	TDP1 cell CPT 18µM, TDP1 cell noCPT 26µM, TGFb inhibitor inconclusive
CC1CN(c2cc3c(cc2F)c(=O)c(C(=O)O)cn3-c2ccc(F)cc2F)CCN1 (stereo not given)	none (no result: ASM inhibitor, TGFb inhibitor, HepG2 viability, IL1B secr inh)
CCCCN1CC(=O)N2[C@H]3c4ccc(OC)cc4OC[C@@H]3[C@H](c3ccccc3)[C@]2(C)C1=O	TDP1 cell CPT inconclusive, TDP1 cell noCPT 23µM
CCOC(=O)[C@]12CCCC=C1N(Cc1cccc3ccccc13)C(=O)[C@H](CC(=O)N1CCN(C(=O)C3CC3)CC1)C2	TDP1 cell CPT inconclusive, TDP1 cell noCPT 21µM (no result: ASM inhibitor, TGFb inhibitor, HepG2 viability)
O=C(NC1CCN(Cc2ccccc2)CC1)c1cccc(S(=O)(=O)Nc2cc(C(F)(F)F)ccc2Cl)c1	TDP1 cell CPT inconclusive, TDP1 cell noCPT inconclusive
Oc1ccc(CCNc2ncnc3ccc(Cl)cc23)cc1	TDP1 cell CPT 2.6µM, TDP1 cell noCPT 2.3µM
Cc1ccc(S(=O)(=O)N2CCN(CC(=O)Nc3ccc(N4CCOCC4)cc3)CC2)cc1C	none
